Results published in ChEMBL document CHEMBL2218924, “A broad activity screen in support of a chemogenomic map for kinase signalling research and drug discovery” (Biochem J, 2013).

Columns and labels:
[1] = biological target: G protein-coupled receptor kinase 6 (Homo sapiens) (UniProt P43250); conditions: at 1 µM
[2] = biological target: G protein-coupled receptor kinase 5 (Homo sapiens) (UniProt P34947); conditions: at 1 µM
Chain of G protein-coupled receptor kinase 5 (Homo sapiens) (P34947 whole entry, looked up): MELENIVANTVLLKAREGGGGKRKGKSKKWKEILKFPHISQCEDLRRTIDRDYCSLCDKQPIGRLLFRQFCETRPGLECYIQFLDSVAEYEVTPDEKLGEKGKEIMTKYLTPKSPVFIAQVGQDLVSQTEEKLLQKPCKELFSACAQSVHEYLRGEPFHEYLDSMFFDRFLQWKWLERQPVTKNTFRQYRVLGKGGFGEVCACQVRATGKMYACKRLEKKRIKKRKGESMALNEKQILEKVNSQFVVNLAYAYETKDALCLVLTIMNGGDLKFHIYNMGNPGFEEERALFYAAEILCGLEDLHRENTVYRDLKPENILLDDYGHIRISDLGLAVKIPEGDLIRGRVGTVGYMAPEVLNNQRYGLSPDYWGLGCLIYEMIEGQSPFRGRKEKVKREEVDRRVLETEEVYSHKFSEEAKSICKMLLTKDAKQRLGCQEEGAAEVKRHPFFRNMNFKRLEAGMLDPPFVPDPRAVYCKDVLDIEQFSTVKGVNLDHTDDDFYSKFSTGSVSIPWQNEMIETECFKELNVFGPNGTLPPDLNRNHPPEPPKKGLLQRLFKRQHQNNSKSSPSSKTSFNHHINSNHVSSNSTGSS

Chain of G protein-coupled receptor kinase 6 (Homo sapiens) (P43250 whole entry, looked up): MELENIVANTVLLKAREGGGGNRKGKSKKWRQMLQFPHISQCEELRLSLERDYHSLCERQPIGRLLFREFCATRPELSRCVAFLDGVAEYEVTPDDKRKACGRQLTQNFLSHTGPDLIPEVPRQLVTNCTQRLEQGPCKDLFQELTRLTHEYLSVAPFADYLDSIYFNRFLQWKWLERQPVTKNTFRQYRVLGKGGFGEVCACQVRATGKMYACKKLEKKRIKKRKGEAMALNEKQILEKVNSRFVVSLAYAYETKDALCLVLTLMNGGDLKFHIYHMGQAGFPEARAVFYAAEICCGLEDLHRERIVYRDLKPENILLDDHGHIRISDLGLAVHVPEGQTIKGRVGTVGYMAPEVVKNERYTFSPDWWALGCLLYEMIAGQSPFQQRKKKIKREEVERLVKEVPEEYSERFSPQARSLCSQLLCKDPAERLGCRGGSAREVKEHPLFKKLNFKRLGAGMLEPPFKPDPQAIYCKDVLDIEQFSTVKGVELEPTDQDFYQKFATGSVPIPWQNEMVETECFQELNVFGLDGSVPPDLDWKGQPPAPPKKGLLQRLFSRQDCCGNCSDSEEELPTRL

| SMILES | residual activity [1] [%] | residual activity [2] [%] |
| --- | --- | --- |
| O=C(O)/C=C/c1cc(Br)c(Br)c(Br)c1Br | 99 | – |
| N#CC(C#N)=C(N)/C(C#N)=C/c1ccc(O)cc1 | 94 | – |
| O=C(NC(NC(=S)Nc1ccc(F)c([N+](=O)[O-])c1)C(Cl)(Cl)Cl)C(c1ccccc1)c1ccccc1 (stereo unspecified) | 100 | 90 |
| O=C1Nc2ccccc2/C1=C1/Nc2ccccc2/C1=N\OCCC(O)CO (stereo unspecified) | 68 | – |
| O=C1Nc2cc(Br)ccc2/C1=C1/Nc2ccccc2/C1=N\O | 89 | 89 |
| Cc1cc(Nc2nc(-c3ccccc3)nc3ccccc23)n[nH]1 | 76 | – |
| COc1cc2nccc(Oc3ccc(NC(=S)NC(=O)c4ccccc4C)cc3)c2cc1OC | 87 | 98 |
| CCN1/C(=C/C(C)=O)Sc2ccc(OC)cc21 | 100 | – |
| COc1ccc(C(=O)Nc2sc3c(c2C(N)=O)CCCC3)cc1OC | 90 | 91 |
| CO[C@H]1[C@@H](OC)C[C@H](C)[C@@H](OC)C2=CC(=O)C=C(NC(=O)/C(C)=C/C=C/[C@H](OC)[C@@H](OC(N)=O)/C(C)=C/[C@@H]1C)C2=O | 97 | 70 |
| O=[N+]([O-])c1ccc(-c2nc(-c3ccc(F)cc3)c(-c3ccncc3)[nH]2)cc1 | 102 | 101 |
| COc1cc2ncnc(Nc3ccc(O)c(Br)c3)c2cc1OC | 85 | 89 |
| O=Nc1c(-c2c(O)[nH]c3ccccc23)[nH]c2ccccc12 | 81 | 92 |
| O=C1Nc2ccc(Cl)cc2/C1=C/c1cc(Cl)c(O)c(Cl)c1 | 90 | – |
| O=C(Nc1cccc(Nc2cc(Nc3cccc(C(F)(F)F)c3)ncn2)c1)C1CC1 | 98 | 102 |
| COc1ccc(Cl)cc1NC(=O)Nc1cc(C)nc2ccccc12 | 98 | – |
| NC(=O)c1ccc(-c2nc(-c3ccc4c(c3)OCCO4)c(-c3ccccn3)[nH]2)cc1 | 95 | – |
| O=c1cc(N2CCNCC2)oc2c(-c3ccccc3)cccc12 | 102 | 81 |
| NC(=O)c1cccc(-c2cc(Nc3ccc(OC(F)(F)F)cc3)ncn2)c1 | 94 | – |
| COc1ccc(-c2cnc3c(-c4ccsc4)cnn3c2)cc1 | 99 | – |
| Nc1ncnc2c1cnn2-c1ccccc1 | 93 | – |
